An excerpt weighted towards active compounds, which were near 21% of everything screened.
DT40 TDP1 no CPT – qHTS for Inhibitors of human tyrosyl-DNA phosphodiesterase 1 (TDP1): qHTS in cells in absence of CPT; DT40 Tdp1-/- hTDP1 cells, no CPT, ATP luminescence, 48 h; Potency, µM (doses to about 46.2 µM), for inactives: at the top dose activity change, negative = growth inhibition, hits mostly inhibitors; actives 15% (n = 420,000); note: potency is the fitted concentration of half-maximal effect; % is set by controls: 0 for no effect and ±100 for the full control effect; nearly all actives have a fitted effect of over 55% in size
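Growth of hTDP1-complemented DT40 Tdp1-knockout cells is measured by ATP luminescence after at least 48 hr compound exposure at 37 °C, with DMSO substituting for the 20 nM CPT used in the parallel screen.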
ClpP mod – qHTS Assay for Activators of ClpP | actives 1.9% (n = 340,000) | ATP-dependent Clp protease proteolytic subunit (Bacillus subtilis (strain 168)), P80244 | purified B. subtilis ClpP, FRET peptide cleavage, 20 min | Potency, µM (series often up to 57.5 µM), for the others: at the top dose activity change, negative = active; active = well fitted falling curve with a large enough effect; inconclusive = small, poorly fitted or top-dose-only effect; inactive = no such curve, though single readings can be large or run the other way; note: potency is the fitted concentration of half-maximal effect; the source files actives as falling curves though it sought activators and does not explain the sign; nearly all actives have a fitted effect of over 65% in size
Target sequence (P80244 whole entry, looked up): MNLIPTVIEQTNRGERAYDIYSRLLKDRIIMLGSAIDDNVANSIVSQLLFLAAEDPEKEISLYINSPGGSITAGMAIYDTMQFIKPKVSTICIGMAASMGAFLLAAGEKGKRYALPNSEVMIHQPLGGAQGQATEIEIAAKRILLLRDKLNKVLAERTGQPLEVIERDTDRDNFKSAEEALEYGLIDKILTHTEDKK
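ClpP 10 microg/mL final, pH 8 Tris/KCl buffer with BSA, glycerol, Tween-20; compound pinned in; FRET-FV substrate; RT 20 min; Ex320/Em430; ΔFRET vs ADEP 5.8 microM, DMSO, no enzyme.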
IL-1B inflam inh – inhibitors of inflammasome signaling (IL-1 beta secretion); THP-1 LPS/ATP IL-1B secretion, AlphaLISA, 16 h; active compounds read low; activity change, % at 57.5 µM; actives 4.7% (n = 360,000); AID 743279; in the data active = activity change below about -50%; inconclusive = mostly about -30% to -49%; note: % is set by controls: 0 for no effect and ±100 for the full control effect
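Secreted IL-1B measured by AlphaLISA bead assay after 16 h compound exposure of THP-1 cells; compounds (final up to 57.5 uM) added 1 h before LPS (250 ng/mL) and ATP (1.25 mM) stimulation; lower signal means less secretion.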
DRD3 antagonist – antagonists of human D3 dopamine receptor; P35462; D3R cells, DiscoveRx beta-arrestin luminescence, antagonist mode; active compounds read low; max response, negative = inhibition, %; actives 2.5% (n = 360,000); in the data active = max response below about -50%; inconclusive = no clear call, values can overlap the other calls; note: % is set by controls: 0 for no effect and ±100 for the full control effect
Target sequence (P35462 whole entry, looked up): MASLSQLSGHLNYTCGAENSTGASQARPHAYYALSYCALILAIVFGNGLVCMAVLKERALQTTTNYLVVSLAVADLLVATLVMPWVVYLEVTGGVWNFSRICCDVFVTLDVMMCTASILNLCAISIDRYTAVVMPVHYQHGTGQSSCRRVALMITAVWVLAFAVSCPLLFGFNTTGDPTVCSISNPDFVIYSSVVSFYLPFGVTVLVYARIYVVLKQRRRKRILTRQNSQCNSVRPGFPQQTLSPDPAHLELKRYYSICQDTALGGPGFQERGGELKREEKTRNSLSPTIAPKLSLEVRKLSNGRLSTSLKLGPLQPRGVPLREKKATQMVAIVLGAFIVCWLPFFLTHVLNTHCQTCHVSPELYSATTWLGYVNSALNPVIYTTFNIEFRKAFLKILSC
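Cells plated overnight at 1500 cells/well, then exposed to library compounds with dopamine controls for 90 minutes at 37 degrees C. DiscoveRx reagent added for 30–60 minutes at room temperature; luminescence read, quantitative HTS format.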
DT40 TDP1 CPT – DT40-hTDP1 cell growth loss with CPT; chicken DT40 Tdp1-/-;hTDP1 cells + 20 nM CPT, ATP luminescence, 48 h; Potency, µM (series often up to 46.2 µM), without a hit: at the highest dose activity change, negative = growth inhibition, hits mostly inhibitors; actives 12% (n = 420,000); AID 686979; note: potency is the fitted concentration of half-maximal effect; % is set by controls: 0 for no effect and ±100 for the full control effect; nearly all actives have a fitted effect of over 55% in size
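Chicken DT40 Tdp1-/- cells complemented with human TDP1, 400 cells/well, exposed to compounds plus 20 nM camptothecin for at least 48 h at 37 C; viability read as ATP content by CellTiter-Glo luminescence.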
DRD3 agonist – activates the human D3 dopamine receptor; P35462; D3R DiscoveRx beta-arrestin cells, luminescence, 90 min; max activation, %; actives 0.58% (n = 410,000); AID 652048; in the data active = max activation above about 30%; note: 0% is about no effect
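Cells at 1500/well, incubated overnight, then treated with pinned compounds (dopamine as control) for 90 min at 37 degrees C. DiscoveRx reagent added for 30 - 60 minutes at room temperature; luminescence read.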
Numbers without * were called inactive; i = inactive; ? = inconclusive; nt = not tested or not shown. Unless noted, calls come from the whole dose curve; as a rule, active = well fitted inhibition curve with a large enough effect; inconclusive = small, poorly fitted or top-dose-only effect; inactive = flat fitted curve, though single readings scatter.

SMILES	DT40 TDP1 no CPT	ClpP mod	IL-1B inflam inh	DRD3 antagonist	DT40 TDP1 CPT	DRD3 agonist
Oc1ccc(/C=C/c2ccc3ccccc3n2)cc1	21µM*	4%	-16	5	23µM*	-1
Cc1cccc(C(=O)Nc2cccc(-c3cnc4ccccc4n3)c2)c1	?	-5%	20	25	?	-2
Cc1ccc(NC(=O)CSc2nc3ccccc3c(=O)n2CCCN2CCCCC2)cc1Cl	21µM*	nt	-87*	-20	21µM*	-14
O=C(/C=C/c1ccccc1Cl)NCCCn1ccnc1	-7%	1%	6	-4	-6%	-9
CC1(C)Cc2c(cnn2-c2ccc(F)cc2)C(NC(=O)CCN2CCCC2=O)C1 (stereo unspecified)	?	-2%	34	15	18µM*	3
NC(=O)CCCSc1nc2ccccc2[nH]1	18%	nt	42	-8	-18%	5
O=C1N[C@@H](Cc2c[nH]c3ccccc23)COC(=O)[C@H](Cc2ccc(F)cc2)C/C=C\C[C@@H]1CC(=O)N(CCO)Cc1ccccc1	?	-5%	-24	22	?	3
COc1ccc(CNC(=O)C2=C(C)C(=O)OC23CCCCC3)cc1	-13%	-2%	nt	nt	-2%	6
COC(=O)c1ccc2c(C)c(C(C)(C)O)[nH]c2c1	-3%	5%	5	2	-2%	-22
Cc1ccc(N2CCN(S(=O)(=O)c3ccc(Cl)c4ccccc34)CC2)c(C)c1	nt	0%	nt	nt	nt	0
COc1ccc(NS(=O)(=O)c2cccc(C(=O)N/N=C/c3cccs3)c2)cc1	-26%	-10%	0	-52*	-16%	-18
OC(CNCc1ccccc1F)COc1cccc2ccccc12 (stereo unspecified)	?	nt	-70*	-9	?	-14
COc1ccc(CNC(c2ccccc2)c2ccc(Cl)cc2)cc1 (stereo unspecified)	16µM*	nt	31	8	?	1
N#CC1=C(N)OC2=C(CC/C2=C\c2ccccc2)C1c1ccccc1 (stereo unspecified)	10µM*	-8%	-22	-1	13µM*	1
COc1cc(NC(=O)c2cc(-c3cccc(OC)c3)n[nH]2)cc(OC)c1	21µM*	-7%	nt	nt	15µM*	-17
COc1cccc(NC(=O)CN(C)C(=O)c2cc(-c3ccccc3)nc3ccccc23)c1	?	15%	?	23	?	13
Cc1cccc(/C=C/c2ccccc2)n1	-18%	nt	nt	nt	-3%	nt
CCOC(=O)C1=C(NC#N)OC(C)=C(C)C1c1ccc(O)cc1 (stereo unspecified)	21µM*	-8%	15	-22	23µM*	2
NC1=NC[C@@H](Cc2ccc(O)cc2)N1CCc1cccc(F)c1	-52%	-1%	0	-13	?	-19
O=C(Nc1ccc2oc(=O)ccc2c1)c1ccc(-c2cccc([N+](=O)[O-])c2)o1	7.3µM*	nt	6	35	8.2µM*	-7
O=C(NCc1ccc(Cl)cc1)c1n[nH]c([N+](=O)[O-])c1Cl	?	1%	9	3	-29%	3
COc1ccc(NC(=O)c2cnc(Nc3ccc(C)c(Cl)c3)c3ccccc23)c(OC)c1	-34%	?	nt	nt	-17%	-9
COC(=O)CSc1nc(C)cc(Oc2ccccc2)n1	-17%	0%	10	?	0%	4
COc1ccc(CNC(=O)c2ccc(CN3C(=O)C(C)=C(c4ccc(C)cc4)S3(=O)=O)cc2)cc1	?	-22%	nt	nt	?	-5
CN1CCN(CCCNC(=O)c2ccc3c(c2)N(Cc2ccc(F)cc2)CCS3)CC1	?	4%	-8	-4	16µM*	5
SMILES	DT40 TDP1 no CPT	ClpP mod	IL-1B inflam inh	DRD3 antagonist	DT40 TDP1 CPT	DRD3 agonist
C=CCc1ccc(OCCOCCOc2cccc3ccc(C)nc23)c(OC)c1	11µM*	-8%	-10	-21	18µM*	-9
COc1ccc(-c2ccc(C(=O)Nc3ccc4c(c3)OCO4)c3occc23)c(C)c1	?	32µM*	?	-2	?	5
COc1ccccc1/C=C1\C(=O)Nc2ccccc21	21µM*	2%	-16	2	?	1
COc1cc(C2C(C#N)=C(N)N(Nc3ccccc3)C3=C2C(=O)CC(C)(C)C3)ccc1OCc1ccccc1 (stereo unspecified)	21µM*	-24%	?	-25	?	-4
O=C(CSc1ccc2nnc(-c3cccnc3)n2n1)c1ccccc1	-27%	nt	-2	-9	2%	-6
CCN(CCCNC(=O)C1CCC(=O)N1Cc1ccccc1Cl)c1cccc(C)c1 (stereo unspecified)	23µM*	1%	0	-11	16µM*	-5
CCCC(=O)N(CCN1CCOCC1)c1nc2c(C)ccc(C)c2s1	-22%	0%	3	14	-25%	1
CCOc1ccc2ncc3c(-c4ccccc4)nn(CC(=O)Nc4cccc(F)c4)c3c2c1	-11%	-1%	nt	nt	-7%	3
CC(C)(C)NC(=O)NC(=O)CN1CCN(c2cccc(Cl)c2)CC1	?	nt	-18	11	?	8
NC(=O)[C@@H]1CCCN1C(=O)c1cc(COc2ccc(F)cc2F)on1	10%	0%	-1	0	-3%	0
Cc1ccc(-n2nc3c(=O)n(CCCC(=O)NCc4cccc(F)c4)nc(C)c3c2C)cc1	15µM*	1%	-3	-5	?	-8
COc1ccc(OCC(O)CNS(=O)(=O)c2cccs2)cc1 (stereo unspecified)	-16%	1%	24	9	?	-1
CCOc1cccc(C(=O)Nc2ccc(S(=O)(=O)N(Cc3ccccc3)c3ccccc3)cc2)c1	2.3µM*	?	nt	nt	?	8
COc1ccc(S(=O)(=O)NCc2ccncc2)cc1NC(=O)c1ccccc1	16µM*	-29%	15	-5	21µM*	-12
N#Cc1cc2c(nc1SCC(O)CS(=O)(=O)Cc1ccc(Cl)cc1)CCCC2 (stereo unspecified)	?	-6%	-61*	11	?	12
Cc1c(C(=O)Nc2ccccc2Br)oc2ccc(S(=O)(=O)N3CCCCC3)cc12	?	0%	nt	nt	?	-10
Cc1ccc2nc(-c3ccc(NC(=O)CSc4ccccc4)cc3)[nH]c2c1	16µM*	151%	34	-11	10µM*	-13
CC(=O)Nc1cc(C(=O)N2CCCC2)ccc1Sc1ccc(Cl)cc1	?	-2%	3	58	20µM*	63*
C=CCOc1cc(Cl)ccc1C(=O)NCCN(CC)CC	-26%	nt	nt	nt	9%	-24

Screens as filed in PubChem.
